The values that follow come from PMC11062922 (Nature Chemical Biology, 2023).

What all share (design): species or system human, MV4-11 + K-562 + COLO205 + SK-N-BE2 + OVCAR-8
The test system of one assay is BCR. The following applies: read-out: apparent Kd; compound concentrations:100 nM and 1000 nM (sheet 'Samples'); n = 1.
The next assay has as its system CAMKK2. The following applies: read-out: apparent Kd; compound concentrations:100 nM and 1000 nM (sheet 'Samples'); n = 1.
The next assay concerns CHEK1. The conditions noted are these: read-out: apparent Kd, n = 1.
The next assay has as its system EPHA4. The conditions noted are these: read-out: apparent Kd, n = 1.
Another assay relates to EPHA5. The following applies: read-out: apparent Kd, n = 1.
For the next assay, the system named is EPHB2. The conditions noted are these: read-out: apparent Kd, n = 1.
A further assay deals with EPHB4. The conditions noted are these: read-out: apparent Kd, n = 1.
The test system of a further assay is PRKAG2. The conditions noted are these: read-out: apparent Kd; compound concentrations:100 nM and 1000 nM (sheet 'Samples'); n = 1.
In another assay the test system is TNK1. The following applies: read-out: apparent Kd; compound concentrations:100 nM and 1000 nM (sheet 'Samples'); n = 1.
For another assay, the system named is TNK2. The conditions noted are these: read-out: apparent Kd, n = 1.
Another assay concerns STK4. The conditions noted are these: read-out: apparent Kd, n = 1.
A further assay concerns ATM. The following applies: read-out: apparent Kd; compound concentrations:100 nM and 1000 nM (sheet 'Samples'); n = 1.
The test system of a further assay is CDK16. The conditions noted are these: read-out: apparent Kd, n = 1.
The test system of the next assay is CSNK1D. The conditions noted are these: read-out: apparent Kd; compound concentrations: 100 nM and 1000 nM (sheet 'Samples'), CATDS: 1.4345830153399601E-2; n = 1.
A further assay deals with MARK3. The following applies: read-out: apparent Kd, n = 1.
The subject of the next assay is RPS6KA4. The following applies: read-out: apparent Kd, n = 1.
Another assay deals with MAPK9. The conditions noted are these: read-out: apparent Kd, n = 1.
In the next assay the test system is AURKA. The conditions noted are these: read-out: apparent Kd; compound concentrations: 100 nM and 1000 nM (sheet 'Samples'), CATDS: 0.14578513534179899; n = 1.
[1] abbreviates: compound concentrations:100 nM and 1000 nM (sheet 'Samples').

Like-named read-outs stand apart in the source and are kept apart here.

In the case of `CC(=O)N[C@@H](Cc1ccc(OP(=O)(O)O)cc1)C(=O)N[C@H]1CCC(=O)N2CCC[C@@H](C(=O)NCc3ccc(Cl)cc3)N2C1=O` [RO0325308-000], the potency estimated from few doses was 0.604 µM in the assay with BCR; 1.32 µM with CAMKK2; 1.95 µM in the assay with CHEK1 (setting [1]); 0.843 µM with EPHA4 (setting [1]); 0.77 µM in the assay on EPHA5 (setting [1]); 0.0563 µM in the assay with EPHB2 (setting [1]). For the same molecule, the potency estimated from few doses was 0.0599 µM with EPHB4 (setting [1]), 0.57 µM in the assay with PRKAG2, 0.468 µM with TNK1 and 0.0517 µM in the assay with TNK2 (setting [1]).

`FC(F)(F)c1ccc(-c2ncn(CCCN3CCOCC3)c2-c2ccncc2)cc1` [SB-217780]: the potency estimated from few doses in the assay with STK4 (compound concentrations: 100 nM and 1000 nM (sheet 'Samples'), CATDS: 0.215555066939567) is 1.54 µM.

Turning to `CNCc1ccc(-c2cc(-c3nc(-c4ccc(S(=O)(=O)C(C)C)cc4)cnc3N)on2)cc1` [VE-822], the potency estimated from few doses in the assay on ATM is 0.0135 µM.

Take `O=C(O)C(F)(F)F.O=C(O)C(F)(F)F.O=c1[nH]ccc2nc(N[C@@H]3CCCNC3)nc(Nc3ccc(S(=O)(=O)N4CCOCC4)cc3)c12.O=c1[nH]ccc2nc(N[C@@H]3CCCNC3)nc(Nc3ccc(S(=O)(=O)N4CCOCC4)cc3)c12` [GSK2177277A]: the potency estimated from few doses with CDK16 (compound concentrations: 100 nM and 1000 nM (sheet 'Samples'), CATDS: 2.61766261640392E-2) is 0.032 µM; with CHEK1 (compound concentrations: 100 nM and 1000 nM (sheet 'Samples'), CATDS: 1.19973934343878E-2), 0.166 µM; in the assay with CSNK1D, 0.107 µM; with EPHA5 (compound concentrations: 100 nM and 1000 nM (sheet 'Samples'), CATDS: 6.3188743096270596E-3), 1.69 µM; in the assay on MARK3 (compound concentrations: 100 nM and 1000 nM (sheet 'Samples'), CATDS: 1.6672626063874801E-2), 0.0764 µM; in the assay on RPS6KA4 (compound concentrations: 100 nM and 1000 nM (sheet 'Samples'), CATDS: 8.4573730907670092E-3), 0.47 µM. Moreover, the potency estimated from few doses in the assay on STK4 (compound concentrations: 100 nM and 1000 nM (sheet 'Samples'), CATDS: 4.9368785940317003E-2) is 0.0117 µM.

With `CN[C@H](C#Cc1c(F)ccc2c1/C(=C/c1[nH]ccc1OC)C(=O)N2)CO.Cl` [RO0283049-001], the potency estimated from few doses in the assay on CDK16 (compound concentrations: 100 nM and 1000 nM (sheet 'Samples'), CATDS: 4.8469274935302599E-2) was 0.167 µM; with MAPK9 (compound concentrations: 100 nM and 1000 nM (sheet 'Samples'), CATDS: 5.4093082413128303E-2) it was 0.135 µM; with RPS6KA4 (compound concentrations: 100 nM and 1000 nM (sheet 'Samples'), CATDS: 3.14855312856318E-2) it was 0.432 µM; in the assay with STK4 (compound concentrations: 100 nM and 1000 nM (sheet 'Samples'), CATDS: 2.6680938989094499E-2), 0.674 µM.

In the case of `CNCC1CCn2c(c(C3=C(c4cn(C)c5ccccc45)C(=O)NC3=O)c3ccccc32)C1` (stereo not shown) [RO0318676-000], the potency estimated from few doses was 0.754 µM with CHEK1 (compound concentrations: 100 nM and 1000 nM (sheet 'Samples'), CATDS: 3.6585074112693398E-2); 1.68 µM with EPHA4 (compound concentrations: 100 nM and 1000 nM (sheet 'Samples'), CATDS: 2.83796334007482E-2); 1.53 µM in the assay on EPHB2 (compound concentrations: 100 nM and 1000 nM (sheet 'Samples'), CATDS: 2.91102387203203E-2); 0.973 µM with EPHB4 (compound concentrations: 100 nM and 1000 nM (sheet 'Samples'), CATDS: 3.3476248277138E-2); 0.715 µM with TNK2 (compound concentrations: 100 nM and 1000 nM (sheet 'Samples'), CATDS: 3.7292246432418498E-2).

Take `NS(=O)(=O)c1ccc(NC=C2C(=O)Nc3ccc4ncsc4c32)cc1` [GW589933X]: the potency estimated from few doses in the assay with CDK16 (compound concentrations: 100 nM and 1000 nM (sheet 'Samples'), CATDS: 3.8979394521984997E-2) was 0.193 µM; with RPS6KA4 (compound concentrations: 100 nM and 1000 nM (sheet 'Samples'), CATDS: 2.5851222500782998E-2), 0.479 µM; with STK4 (compound concentrations: 100 nM and 1000 nM (sheet 'Samples'), CATDS: 3.75205363662858E-2), 0.208 µM.

In the case of `CC(C)(CO)CNC(=O)c1ccc2c(c1)/C(=N/Nc1ccc(S(N)(=O)=O)cc1)C(=O)N2` [GW301784X], the potency estimated from few doses with CDK16 (setting [1]) is 0.053 µM.

For the molecule `NS(=O)(=O)c1ccc(N/C=C2\C(=O)Nc3ccc4ncsc4c32)cc1` [GW297361X], the potency estimated from few doses was 0.557 µM in the assay on CDK16 (compound concentrations: 100 nM and 1000 nM (sheet 'Samples'), CATDS: 4.8575287587601497E-2); 1.15 µM with RPS6KA4 (compound concentrations: 100 nM and 1000 nM (sheet 'Samples'), CATDS: 3.5375158245813998E-2); 0.611 µM with STK4 (compound concentrations: 100 nM and 1000 nM (sheet 'Samples'), CATDS: 4.6410579301478898E-2).

Consider `COc1cc[nH]c1/C=C1\C(=O)Nc2ccc([N+](=O)[O-])c(N3CC[C@@H](O)C3)c21` [RO0504985-000], for which the potency estimated from few doses in the assay with CDK16 (compound concentrations: 100 nM and 1000 nM (sheet 'Samples'), CATDS: 3.96360486889639E-2) was 0.697 µM; in the assay with MAPK9 (compound concentrations: 100 nM and 1000 nM (sheet 'Samples'), CATDS: 2.9417077034867501E-2) it was 2.11 µM.

As for `COc1cccc(C2=C(c3c(C)n(C)c4ccccc34)C(=O)NC2=O)c1` [RO3300167-000], the potency estimated from few doses is 0.49 µM in the assay with AURKA; 0.646 µM in the assay on STK4 (compound concentrations: 100 nM and 1000 nM (sheet 'Samples'), CATDS: 0.12261986260266899).

Consider `Nc1nccc(-c2ccc3c(N)n[nH]c3c2)n1` [GSK1034945A], for which, in the assay with MARK3 (setting [1]), the potency estimated from few doses is 1.04 µM.

For `NS(=O)(=O)c1ccc(N/N=C2\C(=O)Nc3ccc(-c4cnco4)cc32)cc1` [GW276655_KCGS], the potency estimated from few doses with CDK16 (setting [1]) was 1.88 µM.

As to `COc1cc[nH]c1/C=C1\C(=O)Nc2ccc(F)c(C#C[C@@H](O)[C@@H](N)[C@@H](C)O)c21` [RO0283120-000], the potency estimated from few doses with CDK16 (setting [1]) was 0.235 µM; with MAPK9 (setting [1]), 0.321 µM; in the assay on MARK3 (setting [1]) it was 0.528 µM; in the assay with RPS6KA4 (setting [1]) it was 0.421 µM; with STK4 (setting [1]) it was 0.765 µM.
